Measurements: PubChem BioAssay (NCATS)
“And” between values parts separate entries of the source, which are not always exact repeats. Equal values may be shown once. Inconclusive results are not listed. A call without a number means that no potency is given here. The source made the active and inactive calls. Unless noted, calls come from the whole dose curve; as a rule, active = well fitted curve in the direction sought with a large enough effect; inconclusive = small, poorly fitted or top-dose-only effect, or another doubt; inactive = no such curve, though single readings can be large; an effect the other way counts as inactive or inconclusive.

Experiments:
[1] = qHTS for differential inhibitors of proliferation of Plasmodium falciparum line 3D7 (AID 1876);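 note: parasite growth measured after three days of culture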
[2] = qHTS for differential inhibitors of proliferation of Plasmodium falciparum line Dd2 (AID 1882); conditions: Potency: Plasmodium falciparum Dd2 proliferation inhibition; note: nearly all actives have a fitted effect of over 65% in size
How it was run: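 SYBR Green DNA fluorescence (ex 485, em 535 nm) after overnight lysis quantifies parasite growth; compound exposure lasted 72 h at 37 C on infected red cells at 2.5% hematocrit, 0.3% parasitemia (final). Artemisinin 0.29 uM and vehicle wells define normalization.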

[3] = biological target: ATP-dependent DNA helicase Q1 (Homo sapiens) (UniProt P46063); assay: qHTS Validation Assay for Inhibitors of RecQ-Like Dna Helicase 1 (RECQ1) (AID 2353); note: potency is the fitted concentration of half-maximal effect
How it was run: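 RECQ1T1 50 nM; forked duplex (20 bp + 30-nt ss tails) 200 nM, ATP 2 mM final; pH 8.0, 2 mM MgCl2, 2.5 ug/ml poly(dI-dC); 15 min compound preincubation; discontinuous kinetic read over 2 h at RT.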

[4] = biological target: RecQ-like DNA helicase BLM (Homo sapiens) (UniProt P54132); assay: qHTS Validation Assay for Inhibitors of Bloom's syndrome helicase (BLM) (AID 2364); note: potency is the fitted concentration of half-maximal effect
Chain of RecQ-like DNA helicase BLM (Homo sapiens) (P54132 whole entry, looked up): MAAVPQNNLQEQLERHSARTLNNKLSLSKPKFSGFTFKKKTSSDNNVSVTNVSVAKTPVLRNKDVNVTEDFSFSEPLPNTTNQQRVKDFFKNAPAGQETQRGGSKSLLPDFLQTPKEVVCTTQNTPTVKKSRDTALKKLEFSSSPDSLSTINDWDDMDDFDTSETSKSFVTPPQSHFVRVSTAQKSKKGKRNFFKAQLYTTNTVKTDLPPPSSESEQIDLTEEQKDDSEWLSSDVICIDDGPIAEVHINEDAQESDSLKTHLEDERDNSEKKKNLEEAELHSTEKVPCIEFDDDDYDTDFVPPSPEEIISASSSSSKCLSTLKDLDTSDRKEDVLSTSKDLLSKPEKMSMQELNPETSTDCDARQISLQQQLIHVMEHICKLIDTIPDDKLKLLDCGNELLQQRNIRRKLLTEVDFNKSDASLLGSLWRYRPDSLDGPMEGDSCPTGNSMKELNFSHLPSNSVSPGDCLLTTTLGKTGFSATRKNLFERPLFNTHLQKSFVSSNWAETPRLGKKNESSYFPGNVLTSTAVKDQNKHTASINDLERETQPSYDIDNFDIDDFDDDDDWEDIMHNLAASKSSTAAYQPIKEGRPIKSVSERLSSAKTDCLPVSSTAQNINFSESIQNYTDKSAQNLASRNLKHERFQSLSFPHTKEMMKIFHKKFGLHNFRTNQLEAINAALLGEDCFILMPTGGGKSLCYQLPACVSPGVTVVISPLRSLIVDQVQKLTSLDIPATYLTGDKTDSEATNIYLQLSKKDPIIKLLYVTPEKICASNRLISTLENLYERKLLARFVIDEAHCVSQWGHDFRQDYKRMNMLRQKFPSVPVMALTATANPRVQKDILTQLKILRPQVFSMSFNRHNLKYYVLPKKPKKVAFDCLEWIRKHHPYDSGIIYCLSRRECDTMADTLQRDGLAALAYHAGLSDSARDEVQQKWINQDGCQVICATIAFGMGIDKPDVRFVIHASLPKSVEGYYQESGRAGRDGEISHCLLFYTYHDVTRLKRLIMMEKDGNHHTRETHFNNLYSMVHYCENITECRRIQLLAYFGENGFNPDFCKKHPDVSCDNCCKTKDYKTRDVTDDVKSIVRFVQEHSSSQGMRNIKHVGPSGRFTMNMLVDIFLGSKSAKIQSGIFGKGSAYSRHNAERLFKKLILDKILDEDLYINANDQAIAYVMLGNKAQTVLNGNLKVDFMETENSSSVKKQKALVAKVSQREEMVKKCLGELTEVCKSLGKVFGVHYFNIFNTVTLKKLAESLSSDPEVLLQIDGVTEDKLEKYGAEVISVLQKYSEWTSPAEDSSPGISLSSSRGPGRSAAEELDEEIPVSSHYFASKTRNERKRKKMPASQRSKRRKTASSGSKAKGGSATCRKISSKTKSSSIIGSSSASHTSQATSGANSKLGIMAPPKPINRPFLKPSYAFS
How it was run: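 Forked 20-bp duplex substrate (200 nM, TAMRA/BHQ-2) plus 2 mM ATP added after 15 min compound preincubation with 50 nM enzyme, pH 8.0, poly(dI-dC) 2.5 ug/ml. Strand separation followed by fluorescence (525/598 nm) over 2 h, normalized to enzyme-free and DMSO controls.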

[5] = Cytometric Cell-Based qHTS for Inhibitors of the mTORC1 Signaling Pathway in MEF (Tsc2-/-, p53-/-) Cells (AID 2660);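 note: percent of cells above a phospho-rpS6 to PI ratio cutoff in each well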
How it was run: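 Tsc2-/-, p53-/- MEFs (empty vector) exposed to compound 24 h at 37 C, fixed, stained with Alexa-488 anti-phospho-rpS6 Ser235/236 and propidium iodide. Acumen laser scanning; phospho-S6/PI ratio thresholded against 7.5 nM rapamycin, reported as % positive cells.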

[6] = High Content Imaging Cell-Based qHTS for Inhibitors of the mTORC1 Signaling Pathway in MEF (Tsc2-/-, p53-/-) Cells (AID 2666); conditions: at 38.3 µM (top of the series);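 note: percent of cells scored positive for phospho-rpS6 Ser235/236 immunostaining by imaging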
How it was run: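 Tsc2-/-, p53-/- MEFs (empty-vector stable) grown in DMEM + 10% FBS were exposed to compounds for 24 hrs at 37 degree Celsius, fixed, and stained with Alexa-488 anti-phospho-rpS6 Ser235/236 plus Hoechst. Imaging gave the percentage of positive cells per well.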

[7] = High Content Imaging Cell-Based qHTS for Inhibitors of the mTORC1 Signaling Pathway in MEF Cells (AID 2667);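 note: Tsc2-/- p53-/- MEFs stably re-expressing wild-type Tsc2 exposed 24 h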
How it was run: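 Tsc2-/-, p53-/- MEFs stably re-expressing WT Tsc2, grown in DMEM + 10% FBS, were treated with compounds for 24 hrs at 37 degree Celsius, fixed, and stained with Alexa-488 phospho-rpS6 Ser235/236 antibody plus Hoechst; results given as % positive cells.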

[8] = Cytometry Cell-Based qHTS for Inhibitors of the mTORC1 Signaling Pathway in MEF cells (AID 2668);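 note: Tsc2-/- p53-/- mouse embryonic fibroblasts stably re-expressing wild-type Tsc2; percent cells positive for phospho-rpS6 Ser235/236 relative to propidium iodide stain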
How it was run: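 Phospho-rpS6 (Ser235/236) immunofluorescence over PI signal, scored as % positive cells using thresholds from 7.5 nM rapamycin and DMSO wells, after 24 h compound exposure of WT-Tsc2-rescued Tsc2-/-, p53-/- MEFs. PI cell count recorded for viability.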

[9] = Validation screen for small molecules that induce DNA re-replication in MCF 10A normal breast cells (AID 463097); note: nearly all actives have a fitted effect of over 60% in size
How it was run: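 Read-out is Hoechst total nuclear intensity by fluorescence scanning imager, flagging increased high-DNA-content nuclei. Compounds were incubated with MCF 10A cells for 48 hr (37 C, 5% CO2) before 40 min staining.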

[10] = biological target: Ubiquitin carboxyl-terminal hydrolase 2 (Homo sapiens) (UniProt O75604); assay: qHTS Validation Assay for Inhibitors of Ubiquitin-specific Protease USP2a Using CHOP2 as the Reporter (AID 463106); note: potency is the fitted concentration of half-maximal effect
Chain of Ubiquitin carboxyl-terminal hydrolase 2 (Homo sapiens) (O75604 whole entry, looked up): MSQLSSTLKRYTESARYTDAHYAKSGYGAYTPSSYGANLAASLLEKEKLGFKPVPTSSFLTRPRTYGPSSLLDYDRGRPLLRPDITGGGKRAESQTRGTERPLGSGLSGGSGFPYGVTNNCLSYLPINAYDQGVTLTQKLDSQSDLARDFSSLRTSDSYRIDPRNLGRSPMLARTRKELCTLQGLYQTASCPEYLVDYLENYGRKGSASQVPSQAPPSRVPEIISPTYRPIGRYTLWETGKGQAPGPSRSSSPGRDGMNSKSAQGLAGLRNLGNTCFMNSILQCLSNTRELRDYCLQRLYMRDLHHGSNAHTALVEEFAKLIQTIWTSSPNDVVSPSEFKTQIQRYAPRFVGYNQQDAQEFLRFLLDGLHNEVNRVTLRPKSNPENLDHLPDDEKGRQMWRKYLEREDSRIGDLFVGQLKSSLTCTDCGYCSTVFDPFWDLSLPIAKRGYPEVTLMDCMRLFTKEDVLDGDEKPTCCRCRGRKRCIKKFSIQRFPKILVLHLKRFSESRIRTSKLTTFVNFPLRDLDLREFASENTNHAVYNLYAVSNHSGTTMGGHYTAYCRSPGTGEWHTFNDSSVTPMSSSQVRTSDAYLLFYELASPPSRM
How it was run: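 Readout was coupled fluorescence (Ex 485/Em 531 nm), read 60 min after adding 25 nM final Ub-CHOP2 and 25 nM reporter substrate. Beforehand, 10 nM final USP2 core had 30 min at RT with compound in pH 8.0 buffer. Curves were fitted after normalization to NEM and flagged for artifacts using time-zero reads.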

[11] = biological target: Tumor susceptibility gene 101 protein (Homo sapiens) (UniProt Q99816); assay: qHTS Validation Assay for Iinhibitors of HIV-1 Budding by Blocking the Interaction of PTAP/TSG101 (AID 485342; calls by dose curve)
Chain of Tumor susceptibility gene 101 protein (Homo sapiens) (Q99816 whole entry, looked up, the tested form may be a part): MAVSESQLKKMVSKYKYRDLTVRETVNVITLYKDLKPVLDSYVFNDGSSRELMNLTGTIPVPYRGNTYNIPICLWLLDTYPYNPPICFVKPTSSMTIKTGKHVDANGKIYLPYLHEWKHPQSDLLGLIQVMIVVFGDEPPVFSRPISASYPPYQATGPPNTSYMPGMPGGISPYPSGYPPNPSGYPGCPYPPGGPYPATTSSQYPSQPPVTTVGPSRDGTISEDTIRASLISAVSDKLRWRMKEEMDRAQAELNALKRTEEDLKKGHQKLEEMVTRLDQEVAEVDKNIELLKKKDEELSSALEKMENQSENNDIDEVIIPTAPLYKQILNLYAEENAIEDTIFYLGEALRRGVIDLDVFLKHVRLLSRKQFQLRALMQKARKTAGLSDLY
How it was run: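 Fluorescence polarization of 50 nM FITC-PTAP peptide bound to 10 uM Tsg101 binding domain was read after 20 min room-temperature incubation with compounds, in 10 mM HEPES pH 7.5, 0.15 M NaCl, 0.01% Tween 20.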

[12] = biological target: Beta-2 adrenergic receptor (Homo sapiens) (UniProt P07550); assay: qHTS validation assay of beta-arrestin-biased ligands of beta2-adrenergic receptor (AID 485366)
How it was run: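 qHTS, Tango cells, 1500 cells/well, DMEM + 1% FBS. Cpd 18 hr at 37 degrees C. Luciferin/ATP/CoA detection mix, 15 min RT, luminescence read. %Activity from corrected signal; CRC fit, curve class.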

[13] = biological target: ATP-dependent 6-phosphofructokinase (Trypanosoma brucei brucei) (UniProt O15648); assay: qHTS Validation Assay to Find Inhibitors of T. brucei phosphofructokinase (AID 485368); note: potency is the fitted concentration of half-maximal effect
Chain of ATP-dependent 6-phosphofructokinase (Trypanosoma brucei brucei) (O15648 whole entry, looked up): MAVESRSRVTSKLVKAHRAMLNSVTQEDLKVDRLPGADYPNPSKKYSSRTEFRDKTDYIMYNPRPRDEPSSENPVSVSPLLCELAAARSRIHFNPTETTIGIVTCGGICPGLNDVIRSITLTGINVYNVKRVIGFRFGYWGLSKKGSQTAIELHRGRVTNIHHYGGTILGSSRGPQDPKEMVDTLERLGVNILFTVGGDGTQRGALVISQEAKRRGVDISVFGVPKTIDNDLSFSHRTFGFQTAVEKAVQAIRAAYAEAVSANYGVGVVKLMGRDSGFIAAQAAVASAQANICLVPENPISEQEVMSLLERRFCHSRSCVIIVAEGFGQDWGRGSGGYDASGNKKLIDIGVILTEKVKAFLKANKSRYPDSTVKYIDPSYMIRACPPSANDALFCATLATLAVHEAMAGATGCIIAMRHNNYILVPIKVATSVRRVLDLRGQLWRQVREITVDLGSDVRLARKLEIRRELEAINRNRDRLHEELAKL
How it was run: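 Luminescent ADP detection measures PFK turnover of fructose-6-phosphate (0.5 mM) with ATP (0.1 mM) at pH 8.0. Reaction runs 45 min at room temperature with 1.25 nM enzyme; inhibitors tested as titrations up to 57 uM.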

[14] = biological target: Thioredoxin reductase 1, cytoplasmic (Rattus norvegicus) (UniProt O89049); assay: qHTS Assay for Substrates of Mammalian Selenoprotein Thioredoxin Reductase 1 (TrxR1) (AID 488772);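 note: a drop in NADPH fluorescence below the no-compound background marks a TrxR1 substrate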
How it was run: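 In this dual-purpose format, potential substrates are identified from the first fluorescence read after selenite addition, not from the 8-minute delta. Rat enzyme is preincubated with NADPH and then with compound at ~22 deg C.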

[15] = biological target: M-phase phosphoprotein 8 (Homo sapiens) (UniProt Q99549); assay: qHTS Validation Assay for Inhibitors for MPP8 Chromodomain Interactions with Methylated Histone Tails (AID 488949); note: potency is the fitted concentration of half-maximal effect; nearly all actives have a fitted effect of over 55% in size
Chain of M-phase phosphoprotein 8 (Homo sapiens) (Q99549 whole entry, looked up): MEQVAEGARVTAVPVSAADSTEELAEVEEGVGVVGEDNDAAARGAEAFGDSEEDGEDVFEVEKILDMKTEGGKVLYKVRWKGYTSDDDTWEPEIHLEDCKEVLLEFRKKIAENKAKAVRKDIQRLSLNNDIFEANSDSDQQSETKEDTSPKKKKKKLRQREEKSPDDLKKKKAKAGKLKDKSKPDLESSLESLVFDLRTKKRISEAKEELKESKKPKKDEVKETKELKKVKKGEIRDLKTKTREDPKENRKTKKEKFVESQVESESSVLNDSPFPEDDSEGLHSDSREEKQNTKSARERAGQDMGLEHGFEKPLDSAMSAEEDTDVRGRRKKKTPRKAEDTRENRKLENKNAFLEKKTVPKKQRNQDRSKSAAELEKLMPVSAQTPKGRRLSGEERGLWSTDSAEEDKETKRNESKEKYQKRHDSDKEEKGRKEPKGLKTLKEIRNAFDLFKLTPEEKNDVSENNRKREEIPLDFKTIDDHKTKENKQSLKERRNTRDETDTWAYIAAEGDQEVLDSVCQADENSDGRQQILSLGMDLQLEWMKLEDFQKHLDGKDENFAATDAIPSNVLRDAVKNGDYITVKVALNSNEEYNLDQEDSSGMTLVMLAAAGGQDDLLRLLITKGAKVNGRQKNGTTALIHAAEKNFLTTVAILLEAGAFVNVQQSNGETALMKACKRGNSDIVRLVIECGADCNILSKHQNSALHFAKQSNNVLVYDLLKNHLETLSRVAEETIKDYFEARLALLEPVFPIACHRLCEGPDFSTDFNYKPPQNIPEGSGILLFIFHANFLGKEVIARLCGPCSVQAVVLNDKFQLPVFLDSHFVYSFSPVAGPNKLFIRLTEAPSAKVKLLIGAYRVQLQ
How it was run: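 AlphaScreen proximity signal from streptavidin donor and Ni-chelate acceptor beads (10 ug/mL each) reported binding of MPP8 to trimethyl-K9 H3(1-18) peptide, both at 50 nM. The complex formed 30 min before a 30 min compound exposure at room temperature, in PBS pH 7.4.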

[16] = biological target: Chromobox protein homolog 1 (Homo sapiens) (UniProt P83916); assay: qHTS Validation Assay for Inhibitors of HP1-beta Chromodomain Interactions with Methylated Histone Tails (AID 488953); note: potency is the fitted concentration of half-maximal effect; nearly all actives have a fitted effect of over 50% in size
Chain of Chromobox protein homolog 1 (Homo sapiens) (P83916 whole entry, looked up): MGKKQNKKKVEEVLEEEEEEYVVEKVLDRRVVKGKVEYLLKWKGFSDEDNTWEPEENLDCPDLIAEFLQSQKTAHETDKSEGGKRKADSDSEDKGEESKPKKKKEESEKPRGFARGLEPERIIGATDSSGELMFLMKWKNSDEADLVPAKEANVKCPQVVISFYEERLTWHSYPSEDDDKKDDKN
How it was run: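 AlphaScreen proximity signal from streptavidin donor and nickel chelate acceptor beads (final 10 ug/mL) after 30 min dark incubation. Compounds had 30 min at room temperature with preformed complex of 50 nM HP1-beta and 50 nM b-H3(1-18)K9me3 in PBS pH 7.4 with 0.01% Tween-20.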

[17] = biological target: Methanococcus maripaludis chaperonin (MmCpn) (UniProt Q6LX38); assay: High-Throughput Screening for Modulators of Cytosolic Chaperonin Activity: MmCpn Primary Screen (AID 488978);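 note: 50 nM MmCpn enzyme hydrolysing 30 µM ATP at 37 °C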
Chain of Methanococcus maripaludis chaperonin (MmCpn) (Q6LX38 1-543): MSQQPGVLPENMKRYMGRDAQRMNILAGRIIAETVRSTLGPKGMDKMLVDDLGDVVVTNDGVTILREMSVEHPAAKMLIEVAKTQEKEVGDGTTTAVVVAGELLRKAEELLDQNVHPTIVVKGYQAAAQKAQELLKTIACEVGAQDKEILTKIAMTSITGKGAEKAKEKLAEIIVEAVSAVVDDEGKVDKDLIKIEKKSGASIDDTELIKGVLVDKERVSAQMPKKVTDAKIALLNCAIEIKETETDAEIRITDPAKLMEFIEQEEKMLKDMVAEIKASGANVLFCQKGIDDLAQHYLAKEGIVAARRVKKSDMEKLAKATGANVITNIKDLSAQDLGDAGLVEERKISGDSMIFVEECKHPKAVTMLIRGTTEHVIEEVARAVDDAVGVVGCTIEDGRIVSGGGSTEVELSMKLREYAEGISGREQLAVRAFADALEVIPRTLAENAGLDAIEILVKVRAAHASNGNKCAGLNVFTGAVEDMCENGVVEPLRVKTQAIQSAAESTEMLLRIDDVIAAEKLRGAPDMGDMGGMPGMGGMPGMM
How it was run: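 ATPase activity of 50 nM MmCpn was assayed with 30 uM ATP, 10 minutes at 37C, after a 5 min compound preincubation at room temperature. ADP production was read as HTRF emission at 590 and 665 nm.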

[18] = biological target: Transient receptor potential cation channel subfamily V member 1 (Homo sapiens) (UniProt Q8NER1); assay: HTS Assay for Compounds that Act as Enhancers of the Vanilloid Receptor 1 (AID 488979)
How it was run: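 Calcium influx kinetics via Fluo-8 (480/520 nm) in TRPV1-expressing cells, 2000/well cultured overnight at 35.5C. Compound-alone read 3 min (agonist phase), followed by EC20 capsaicin challenge for 2 min (enhancer phase).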

[19] = biological target: Thyrotropin receptor (Homo sapiens) (UniProt P16473); assay: qHTS Assay for Antagonists of the Thyroid Stimulating Hormone Receptor (AID 488980)
How it was run: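 Inhibition of cAMP raised by EC80 TSH (4 nM final) was read by HTRF, with lysate cAMP competing against cAMP-d2 for cryptate antibody after 30 min at room temperature. The cells were transfected HEK293 held in phosphodiesterase inhibitor RO 20-1724 at 70 uM.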

[20] = biological target: D(1A) dopamine receptor (Homo sapiens) (UniProt P21728); assay: HTS Assay for Allosteric Agonists of the Human D1 Dopamine Receptor: Primary Screen for Agonists (AID 488981)
Chain of D(1A) dopamine receptor (Homo sapiens) (P21728 whole entry, looked up): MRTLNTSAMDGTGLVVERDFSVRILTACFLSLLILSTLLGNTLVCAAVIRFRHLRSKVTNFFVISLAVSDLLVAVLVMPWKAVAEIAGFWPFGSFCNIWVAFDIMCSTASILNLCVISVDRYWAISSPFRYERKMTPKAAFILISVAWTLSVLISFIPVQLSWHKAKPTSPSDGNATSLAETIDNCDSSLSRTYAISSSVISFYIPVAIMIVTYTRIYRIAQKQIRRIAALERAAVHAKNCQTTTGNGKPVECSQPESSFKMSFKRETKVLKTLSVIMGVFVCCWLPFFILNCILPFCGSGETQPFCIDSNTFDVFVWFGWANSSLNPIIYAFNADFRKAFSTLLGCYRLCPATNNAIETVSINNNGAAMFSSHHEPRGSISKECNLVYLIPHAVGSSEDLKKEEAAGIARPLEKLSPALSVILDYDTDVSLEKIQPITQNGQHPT
How it was run: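 Calcium flux in an inducible, force-coupled HEK293 Trex D1 line (overnight at 30 C): agonist mode is the 180 s kinetic read after compound; potentiator mode is the following 180 s read after dopamine at EC20.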

Nc1c(S(=O)(=O)O)cc(Nc2ccc(Nc3nc(Cl)nc(Nc4ccc(S(=O)(=O)O)cc4)n3)c(S(=O)(=O)O)c2)c2c1C(=O)c1ccccc1C2=O
Potency [1]: inactive
Potency [2]: inactive
Potency [3]: 1 µM (active)
Potency [4]: 6.31 µM (active)
outcome [5]: inactive
outcome [6]: inactive
Potency [7]: inactive
Potency [8]: inactive
Potency [9]: inactive
Potency [10]: 4.65 µM (active)
outcome [11]: inactive
outcome [12]: inactive
Potency [13]: 2.39 µM (active)
outcome [14]: inactive
Potency [15]: 1.58 µM (active) and 844 nM (active)
Potency [16]: 1.26 µM (active)
outcome [17]: inactive
outcome [18]: inactive
outcome [19]: inactive
outcome [20]: inactive
